Data from PubChem BioAssay AID624330 (Southern Research Specialized Biocontainment Screening …, 2012).
About 2,100 (0.62%) of roughly 340,000 compounds were called active. Only a sample is shown. Measured potencies and affinities stand elsewhere. Unmarked numbers belong to inactive results.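 How the source made its calls: active means first-screen hits whose inhibition reached a set limit at any dose in the follow-up dose series; inconclusive means inhibition above the set first-screen limit but never retested; inactive means the rest.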

These compounds were tested against Rac GTPase-activating protein 1 (Homo sapiens) (UniProt Q9H0H5) (assay: MgcRacGAP GTPase-activating activity inhibitors, confirmation, biochemical, ADP Hunter fluorescence, primary and confirmatory (AID 624330;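 further: fluorescence reports GDP produced by GAP-driven GTP hydrolysis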)). Conditions: MgcRacGAP-stimulated Rac1 GTP hydrolysis, at 30 µM, active compounds read high, GST-tagged Rac1 F28L mutant substrate.
Chain of Rac GTPase-activating protein 1 (Homo sapiens) (Q9H0H5 whole entry, looked up): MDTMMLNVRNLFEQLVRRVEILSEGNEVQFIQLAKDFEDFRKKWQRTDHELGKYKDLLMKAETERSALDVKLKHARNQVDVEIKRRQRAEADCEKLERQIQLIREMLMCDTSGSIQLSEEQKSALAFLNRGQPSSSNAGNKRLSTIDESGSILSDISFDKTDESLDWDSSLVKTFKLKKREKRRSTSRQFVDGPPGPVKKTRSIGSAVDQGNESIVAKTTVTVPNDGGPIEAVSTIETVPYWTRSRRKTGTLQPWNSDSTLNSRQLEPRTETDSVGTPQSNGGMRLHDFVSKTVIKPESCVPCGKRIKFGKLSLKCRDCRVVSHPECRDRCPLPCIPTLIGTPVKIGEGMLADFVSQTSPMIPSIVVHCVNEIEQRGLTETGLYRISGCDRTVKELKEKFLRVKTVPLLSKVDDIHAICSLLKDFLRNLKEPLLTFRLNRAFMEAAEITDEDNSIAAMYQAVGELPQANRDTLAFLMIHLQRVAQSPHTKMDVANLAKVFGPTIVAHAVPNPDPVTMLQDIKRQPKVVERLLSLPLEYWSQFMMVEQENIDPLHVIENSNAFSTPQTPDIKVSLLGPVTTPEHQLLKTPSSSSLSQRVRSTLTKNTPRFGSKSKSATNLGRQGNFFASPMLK
`COc1cccc2c(C)c(C(=O)O)[nH]c12` showed an inhibition of 7.15%.
With `COc1ccc(OC)c2c(C)cc(C)nc12` the inhibition was 4.59%.
Compound `COc1ccc(N(CC(=O)Nc2ccc(OC)c(OC)c2)S(=O)(=O)c2ccccc2)cc1Cl` has an inhibition of 12.2%.
`COc1ccc(C(=O)N2CCN(C3CCC(c4ccccc4)CC3)CC2)cc1OC` (configuration not stated) showed an inhibition of 23.6%.
Compound `CCc1ccc(CN2CCN(C(=O)c3cccc(OC)c3OC)CC2)cc1` has an inhibition of 23.3%.
With `COc1ccc(C(=O)N2CCN(C(=O)Cc3ccccc3)CC2)cc1OC` the inhibition was 3.19%.
Work on `COc1ccccc1C(=O)N1CCN(C2CCN(Cc3ccccc3)CC2)CC1` yielded an inhibition of 19.4%.
Compound `COc1cc(OC)cc(C(=O)N2CCN(C3CCN(Cc4ccccc4)CC3)CC2)c1` has an inhibition of 29%.
In the case of `CCOC(=O)C1CCN(Cc2ccc(OCc3ccccc3)c(OC)c2)CC1`, the inhibition is reported as 15.7%.
`CCOC(=O)C1CCN(Cc2ccc(OC)c(OCc3ccccc3)c2)CC1` was tested, and the inhibition was 27.7%.
Work on `COc1cc(C(=O)N2CCN(CCCc3ccccc3)CC2)cc(OC)c1OC` yielded an inhibition of 15.2%.
Compound `CCn1c(Cc2cccs2)nnc1SCC(=O)Nc1ccc(OC)c(OC)c1` has an inhibition of 7.07%.
For `O=C(CCCn1c(=O)oc2ccccc21)N1CCc2ccccc2C1`, the inhibition was 8.41%.
Compound `O=C(CSc1nccc(=O)[nH]1)Nc1cccc2ccccc12` has an inhibition of 8.22%.
Work on `Cc1cc(C)cc(NS(=O)(=O)c2ccc3[nH]c(=O)ccc3c2)c1` yielded an inhibition of 6.34%.
`CCCCN(C(=O)c1cccc(-c2ccc(OC(C)=O)cc2)c1)c1c(N)n(CCC)c(=O)[nH]c1=O` was tested, and the inhibition was 8.17%.
`CCc1c(C)c2ccc(O)c(CN(C)C)c2oc1=O` gave an inhibition of 3.54%.
With `CC(C)c1cc(C(F)(F)F)n2nc(C(=O)Nc3ccc(-n4cnnn4)cc3)cc2n1` the inhibition was 0.65%.
With `CCc1cc(C(=O)N2CCCC(CNC(=O)c3ccc(-c4ccccc4)cc3)C2)no1` (configuration not stated) the inhibition was 1.46%.
`O=C(COC(=O)c1ccc(O)cc1O)Nc1cccc2ccccc12` showed an inhibition of 4.44%.
Work on `CC12CCC(=O)C=C1C(F)CC1C2C(O)CC2(C)C1CCC2(O)C(=O)CO` (configuration not stated) yielded an inhibition of -2.17%.
For `COc1ccc(C2Nc3cccc4cccc(c34)N2)cc1`, the inhibition was 16%.
For `COc1ccc(Br)cc1C1Nc2cccc3cccc(c23)N1`, the inhibition was 13.1%.
With `COc1cc(C2Nc3cccc4cccc(c34)N2)cc(OC)c1O` the inhibition was 12.2%.
With `Oc1ccccc1C1Nc2cccc3cccc(c23)N1` the inhibition was 26.2%.
`O=C(Oc1cccc2cccnc12)c1ccco1` showed an inhibition of 12.4%.
`COCC(=O)N(Cc1cc2cc(C)ccc2[nH]c1=O)c1ccc(C)c(C)c1` showed an inhibition of 16.2%.
`O=[N+]([O-])c1ccc(Cl)c(S(=O)(=O)/N=C(/c2ccccc2)N2CCOCC2)c1` was tested, and the inhibition was 2.34%.
`Cc1ccccc1C(=O)N1CCC(C(=O)NCc2ccc(Cl)cc2)CC1` was tested, and the inhibition was 8.11%.
`CC(OC(=O)CC1CCCCC1)C(=O)Nc1ccc(S(N)(=O)=O)cc1` (configuration not stated) showed an inhibition of 1.14%.
Work on `Cc1cc(C)c(S(=O)(=O)Nc2ccccc2)c(C)c1` yielded an inhibition of -2.09%.
`Cc1cc(C)c(C)c(S(=O)(=O)Nc2ccc(OCC(=O)O)cc2)c1C` was tested, and the inhibition was -3.75%.
`Cc1cc(C)c(C)c(S(=O)(=O)Nc2ccc(C(N)=O)cc2)c1C` gave an inhibition of 13.9%.
In the case of `CC(=O)c1ccc(NS(=O)(=O)c2c(C)cc(C)cc2C)cc1`, the inhibition is reported as 2%.
With `O=C(NC1CC1)c1ccc(CN(c2ccccc2)S(=O)(=O)c2ccccc2)cc1` the inhibition was 5.44%.
`O=C(Nc1cccc(-c2ccc(N3CCOCC3)nn2)c1)c1ccc(Cl)cc1` showed an inhibition of 3.67%.
For `CCc1c(C)nc(SCC(=O)N2CCN(c3ccccc3)CC2)[nH]c1=O`, the inhibition was 13%.
For `Cc1ccc(N=Cc2cc(Cc3ccccc3Cl)cc([N+](=O)[O-])c2O)c(O)c1`, the inhibition was 20.2%.
Compound `O=[N+]([O-])c1cc(Cc2ccccc2)cc(C=Nc2ccc(N3CCOCC3)cc2)c1O` has an inhibition of 27.8%.
`O=C(COC(=O)c1cnccn1)NCCc1ccc(Cl)cc1` showed an inhibition of 8.82%.
For `CCOc1ccc(C(=O)NNC(=O)C2CC(=O)N(c3ccc(C)cc3)C2)cc1` (configuration not stated), the inhibition was 5.17%.
`Fc1ccc(/C=N/Nc2nccnc2Cl)cc1` gave an inhibition of 15.7%.
For `Clc1nccnc1N/N=C/c1ccc(Br)cc1`, the inhibition was 13.4%.
In the case of `O=C(O)c1ccc(/C=N/Nc2ncc(Cl)cc2Cl)cc1`, the inhibition is reported as 2.45%.
`Oc1ccc(/C=N/Nc2ccnc3cc(Cl)ccc23)c(O)c1` was tested, and the inhibition was 17.9%.
Work on `Oc1ccccc1/C=N/Nc1nccnc1Cl` yielded an inhibition of 5.4%.
`Clc1cnc(N/N=C/c2ccncc2)c(Cl)c1` showed an inhibition of 3.41%.
Work on `CCC(NC(=O)c1ccccc1NC(=O)C(C)(C)C)C(=O)N1CCCC1` (configuration not stated) yielded an inhibition of 7.5%.
Work on `CCN(C(=O)CSc1nc2cc(S(=O)(=O)N(CC)CC)ccc2n1CC)C1CCS(=O)(=O)C1` (configuration not stated) yielded an inhibition of 0.8%.
Work on `COCCN(C(=O)c1cccc(-n2cnnn2)c1)c1c(N)n(CC(C)C)c(=O)[nH]c1=O` yielded an inhibition of 5.99%.
For `CCc1cc(C(=O)N2CCN(S(=O)(=O)c3ccc(Cl)cc3)CC2)sc1C`, the inhibition was 1.55%.
For `O=C(c1cc(S(=O)(=O)N2CCCCC2)ccc1N1CCOCC1)N1CCN(Cc2ccccc2)CC1`, the inhibition was 7.61%.
Work on `NC(=S)NNC(=O)[C@@H]1CCCC[C@@H]1C(=O)O` yielded an inhibition of 11.2%.
`C=CCOc1cccc(/C=N/NC(=O)CN2CCCCC2)c1` was tested, and the inhibition was 8.26%.
In the case of `O=C(C[C@H]1C/C=C\C[C@@H](Cc2ccc(F)cc2)C(=O)OC[C@H]2CCCN2C1=O)N[C@@H](CO)Cc1ccccc1`, the inhibition is reported as 4.35%.
With `CC(NC(=O)c1cccc(C(F)(F)F)c1)C1CCCO1` (configuration not stated) the inhibition was 6.29%.
Work on `O=c1cc(-c2ccc(O)cc2)oc2c([C@@H]3O[C@H](CO)[C@@H](O)[C@H](O)[C@H]3O)c(O)c([C@@H]3O[C@H](CO)[C@@H](O)[C@H](O)[C@H]3O)c(O)c12` yielded an inhibition of 5.95%.
`COc1ccc(-c2cc(=O)c3c(O)cc(OC4OC(COC5OC(C)C(O)C(O)C5O)C(O)C(O)C4O)cc3o2)cc1O` (configuration not stated) gave an inhibition of 4.67%.
Compound `CC1OC(OCC2OC(Oc3c(-c4ccc(O)cc4)oc4cc(O)cc(O)c4c3=O)C(O)C(O)C2O)C(O)C(O)C1O` (configuration not stated) has an inhibition of 7.46%.
For `O=c1cc(-c2ccc(O)cc2)oc2cc(O)c([C@@H]3O[C@H](CO)[C@@H](O)[C@H](O)[C@H]3O)c(O)c12`, the inhibition was 4.21%.
For `O=c1c2cc(O)c(O)cc2oc2cc(O)c(C3OC(CO)C(O)C(O)C3O)c(O)c12` (configuration not stated), the inhibition was 23.9%.
`O=c1cc(-c2ccc(O)cc2)oc2cc(O)c(C3OC(CO)C(O)C(O)C3O)c(O)c12` (configuration not stated) gave an inhibition of 12.2%.
Work on `CCn1ncc([N+](=O)[O-])c1C(=O)Nc1c(C)nn(Cc2ccc(F)cc2)c1C` yielded an inhibition of -5.73%.
`CN(C)S(=O)(=O)N1CCN(Cc2ccccc2)CC1` showed an inhibition of -9.47%.
`COc1cccc(C(=O)NC2(C(F)(F)F)N=C3SCCN3C2=O)c1` (configuration not stated) was tested, and the inhibition was 8.58%.
Compound `COc1ccc(C(=O)N/N=C(/C)c2cccc(NC(=O)c3ccccc3F)c2)cc1` has an inhibition of 6.03%.
`Cc1nc2ccccc2c(=O)n1NC(=O)Cc1ccc(Br)cc1` showed an inhibition of 1.21%.
`C=CCc1c(C)nc(-c2ccccc2)nc1N/N=C/c1ccccc1` was tested, and the inhibition was 9.45%.
Compound `C=CCc1c(C)nc(-c2ccccc2)nc1Nc1ccccc1O` has an inhibition of -2.42%.
In the case of `COc1ccc(NC(=O)CN2C(=O)C(C)Oc3ccccc32)c(OC)c1` (configuration not stated), the inhibition is reported as 9.91%.
With `CC(C)(C)C(=O)NCc1ccc(C(=O)CSc2nnc3n2CCCCC3)s1` the inhibition was 9.14%.
For `CCOc1ccc(C(CC(=O)O)NC(=O)c2ccco2)cc1OC` (configuration not stated), the inhibition was 5.75%.
For `Oc1cccc(C=NNc2ccccn2)c1`, the inhibition was 2.05%.
`Oc1ccc(/C=N/Nc2cccc3cccnc23)c(O)c1` was tested, and the inhibition was 0.03%.
In the case of `Cc1cc(N/N=C/c2ccc(O)cc2O)nc(-c2ccccc2O)n1`, the inhibition is reported as 9.61%.
With `Oc1ccc(/C=N/Nc2ccc3ccccc3c2)c(O)c1` the inhibition was 9.51%.
In the case of `COc1cccc(/C=N/Nc2cc(Cl)nc(C)n2)c1O`, the inhibition is reported as -19.7%.
With `Cc1cc(N/N=C/c2ccc(O)cc2O)c2ccccc2n1` the inhibition was -8.64%.
`Cc1ccc(-c2c(C(=O)NC(C)C)oc(=O)c3ccccc23)cc1` gave an inhibition of 5.65%.
`CCCCSc1ncnc2c1ncn2C1CCCCO1` (configuration not stated) gave an inhibition of 0.67%.
In the case of `CC12CCC(C(=O)Nc3cc(Cl)ccc3Cl)(C(Br)C1=O)C2(C)C` (configuration not stated), the inhibition is reported as 8%.
Work on `CC(=O)/C(=C/N(C)C)Sc1ccc(C)cc1` yielded an inhibition of -4.58%.
For `COC(=O)[C@@]12CCCN1[C@H](c1ccc(-c3ccccc3)cc1)[C@@H]1C(=O)N(C)C(=O)[C@@H]12`, the inhibition was 10.8%.
In the case of `O=C(COC(=O)CCS(=O)(=O)c1ccc(Cl)cc1)Nc1ncc(Cl)cc1Cl`, the inhibition is reported as -0.72%.
Compound `C=CCOc1ccc(/C=C2\SC(N)=NC2=O)cc1OC` has an inhibition of 7.81%.
In the case of `CCN=C1S/C(=C\c2ccc(OCC)c(OC)c2)C(=O)N1CC`, the inhibition is reported as 2.65%.
`CCN=C1S/C(=C\c2cc(OCC)c(O)cc2Br)C(=O)N1CC` showed an inhibition of 14.2%.
In the case of `CCOc1ccc(N2C(=O)S/C(=C\c3ccc(O)c(OCC)c3)C2=O)cc1`, the inhibition is reported as 9.4%.
`COc1ccc(/C=C2\SC(=O)N=C2N)cc1OC` gave an inhibition of -3.06%.
For `CC(C)(C)c1ccc(/C=C2\SC(=O)N=C2N)cc1`, the inhibition was 2.11%.
`NC1=NC(=O)/C(=C\c2ccc(O)c([N+](=O)[O-])c2)S1` was tested, and the inhibition was 2.32%.
Work on `NC1=NC(=O)S/C1=C\c1ccc(F)cc1` yielded an inhibition of -6.63%.
